Measured values: ChEMBL document CHEMBL3988442, “University of Dundee, Small-Polar-MMV Screening Library” (2021)

Each compound was assayed on Trypanosoma cruzi (assay: Trypanosoma cruzi phosphomannomutase and mannose-1-phosphate guanylyltransferase assay). Settings: 10 µM.
Type: functional
Parameters: scale not given: direction of the effect not stated beside the values

Compound	Percent Effect [%]
Cn1ccc(C(=O)NC2CCC23CCN(C(=O)c2ccncc2)CC3)c1 (stereo not given)	-3.17
CNC(=O)[C@H]1C[C@H]2OCC[C@H]2N(Cc2cccc3ccccc23)C1	-0.296
COc1ccc(OCCCN2CCOC(Cn3cccn3)C2)cc1 (stereo not given)	-1.74
Cc1nc2ccccc2nc1CN1CCCC1c1c(C)nn(C)c1C (stereo not given)	5.44
CCN(Cc1cccc(Cl)c1)Cc1nc2c(cnn2C)c(=O)[nH]1	-0.49
O=C(CN1CCCC1Cn1cncn1)NCCOc1cccc(F)c1 (stereo not given)	-0.84
COc1ccc(CCN2CCN(C(=O)c3scnc3C)CC2)cc1	3.8
O=C(c1ccnnc1)N1C[C@@H](OCC2CCCC2)[C@H]2OCCC[C@H]21	-1.95
CCc1ccc(CCC(=O)N2CCOCC2c2ncon2)cc1 (stereo not given)	-2.69
CC(C)CN(C)c1ccc(C(=O)N2CCCC2c2cnn(C)c2)cn1 (stereo not given)	3.46
COc1ccc(CNCC(C)Oc2ccccn2)cc1Br (stereo not given)	5.3
CCc1nc(C2CCCN2CC(=O)Nc2c(C)nn(C)c2C)no1 (stereo not given)	-0.979
Cn1c(Cn2cccn2)nnc1C1CCCN(c2ccncc2)C1 (stereo not given)	3.86
CN(C)C(=O)N1CCC2(CCCN(Cc3cnn(C)c3)C2)C1 (stereo not given)	-2.83
O=C(C1=CCCC1)N1CCC[C@]2(C[C@@H](Oc3ncccc3F)CO2)C1	3.77
Cn1ccc(C(=O)NC2CCC23CCN(C(=O)N2CCCC2)CC3)c1 (stereo not given)	3.42
Cc1cc(C)c2nc(CN3CCOC(CCO)C3)cc(O)c2c1 (stereo not given)	0.965
CNS(=O)(=O)c1ccc(C(=O)NC2CCc3nc(C)cn3C2)o1 (stereo not given)	2.26
O=C(CN1CCC(C(=O)c2cc(F)ccc2F)CC1)NC1CCCC1	-1.46
Cc1ncsc1CCC(=O)NCc1cc2n(n1)CCN(C(=O)N(C)C)C2	-4.96
